# Data: the supplement of paper PMC11001985
# Values without a mark were called inactive.
# Compound: C#CCNC(=O)CCSSCCC(=O)NCCc1ccc(C=O)c(C=O)c1
# Assay: lysine labeling ratio R10:1 (500 µM / 50 µM probe), SILAC-ABPP in living cells; higher = lower intrinsic lysine reactivity toward the probe, active = 2 or less
# Conditions: HeLa; probe concentrations 500 vs 50 µM
# Method in brief: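 An alkyne-tagged lysine probe with a disulfide linker labelled living HeLa cells in PBS at room temperature at either 50 µM or 500 µM, using SILAC light and heavy cells in forward and reverse label swaps. Lysates were mixed, clicked to biotin-azide, trypsin-digested, enriched on neutravidin, DTT-released, alkylated and measured by LC-MS/MS on a TIMS-TOF Pro. Each lysine's R is the filtered median high-probe/low-probe MS1 peptide ratio, combined as the median over forward and reverse replicates, with 20 as the upper limit.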
# Chain of UniProt Q15149 (Q15149 whole entry): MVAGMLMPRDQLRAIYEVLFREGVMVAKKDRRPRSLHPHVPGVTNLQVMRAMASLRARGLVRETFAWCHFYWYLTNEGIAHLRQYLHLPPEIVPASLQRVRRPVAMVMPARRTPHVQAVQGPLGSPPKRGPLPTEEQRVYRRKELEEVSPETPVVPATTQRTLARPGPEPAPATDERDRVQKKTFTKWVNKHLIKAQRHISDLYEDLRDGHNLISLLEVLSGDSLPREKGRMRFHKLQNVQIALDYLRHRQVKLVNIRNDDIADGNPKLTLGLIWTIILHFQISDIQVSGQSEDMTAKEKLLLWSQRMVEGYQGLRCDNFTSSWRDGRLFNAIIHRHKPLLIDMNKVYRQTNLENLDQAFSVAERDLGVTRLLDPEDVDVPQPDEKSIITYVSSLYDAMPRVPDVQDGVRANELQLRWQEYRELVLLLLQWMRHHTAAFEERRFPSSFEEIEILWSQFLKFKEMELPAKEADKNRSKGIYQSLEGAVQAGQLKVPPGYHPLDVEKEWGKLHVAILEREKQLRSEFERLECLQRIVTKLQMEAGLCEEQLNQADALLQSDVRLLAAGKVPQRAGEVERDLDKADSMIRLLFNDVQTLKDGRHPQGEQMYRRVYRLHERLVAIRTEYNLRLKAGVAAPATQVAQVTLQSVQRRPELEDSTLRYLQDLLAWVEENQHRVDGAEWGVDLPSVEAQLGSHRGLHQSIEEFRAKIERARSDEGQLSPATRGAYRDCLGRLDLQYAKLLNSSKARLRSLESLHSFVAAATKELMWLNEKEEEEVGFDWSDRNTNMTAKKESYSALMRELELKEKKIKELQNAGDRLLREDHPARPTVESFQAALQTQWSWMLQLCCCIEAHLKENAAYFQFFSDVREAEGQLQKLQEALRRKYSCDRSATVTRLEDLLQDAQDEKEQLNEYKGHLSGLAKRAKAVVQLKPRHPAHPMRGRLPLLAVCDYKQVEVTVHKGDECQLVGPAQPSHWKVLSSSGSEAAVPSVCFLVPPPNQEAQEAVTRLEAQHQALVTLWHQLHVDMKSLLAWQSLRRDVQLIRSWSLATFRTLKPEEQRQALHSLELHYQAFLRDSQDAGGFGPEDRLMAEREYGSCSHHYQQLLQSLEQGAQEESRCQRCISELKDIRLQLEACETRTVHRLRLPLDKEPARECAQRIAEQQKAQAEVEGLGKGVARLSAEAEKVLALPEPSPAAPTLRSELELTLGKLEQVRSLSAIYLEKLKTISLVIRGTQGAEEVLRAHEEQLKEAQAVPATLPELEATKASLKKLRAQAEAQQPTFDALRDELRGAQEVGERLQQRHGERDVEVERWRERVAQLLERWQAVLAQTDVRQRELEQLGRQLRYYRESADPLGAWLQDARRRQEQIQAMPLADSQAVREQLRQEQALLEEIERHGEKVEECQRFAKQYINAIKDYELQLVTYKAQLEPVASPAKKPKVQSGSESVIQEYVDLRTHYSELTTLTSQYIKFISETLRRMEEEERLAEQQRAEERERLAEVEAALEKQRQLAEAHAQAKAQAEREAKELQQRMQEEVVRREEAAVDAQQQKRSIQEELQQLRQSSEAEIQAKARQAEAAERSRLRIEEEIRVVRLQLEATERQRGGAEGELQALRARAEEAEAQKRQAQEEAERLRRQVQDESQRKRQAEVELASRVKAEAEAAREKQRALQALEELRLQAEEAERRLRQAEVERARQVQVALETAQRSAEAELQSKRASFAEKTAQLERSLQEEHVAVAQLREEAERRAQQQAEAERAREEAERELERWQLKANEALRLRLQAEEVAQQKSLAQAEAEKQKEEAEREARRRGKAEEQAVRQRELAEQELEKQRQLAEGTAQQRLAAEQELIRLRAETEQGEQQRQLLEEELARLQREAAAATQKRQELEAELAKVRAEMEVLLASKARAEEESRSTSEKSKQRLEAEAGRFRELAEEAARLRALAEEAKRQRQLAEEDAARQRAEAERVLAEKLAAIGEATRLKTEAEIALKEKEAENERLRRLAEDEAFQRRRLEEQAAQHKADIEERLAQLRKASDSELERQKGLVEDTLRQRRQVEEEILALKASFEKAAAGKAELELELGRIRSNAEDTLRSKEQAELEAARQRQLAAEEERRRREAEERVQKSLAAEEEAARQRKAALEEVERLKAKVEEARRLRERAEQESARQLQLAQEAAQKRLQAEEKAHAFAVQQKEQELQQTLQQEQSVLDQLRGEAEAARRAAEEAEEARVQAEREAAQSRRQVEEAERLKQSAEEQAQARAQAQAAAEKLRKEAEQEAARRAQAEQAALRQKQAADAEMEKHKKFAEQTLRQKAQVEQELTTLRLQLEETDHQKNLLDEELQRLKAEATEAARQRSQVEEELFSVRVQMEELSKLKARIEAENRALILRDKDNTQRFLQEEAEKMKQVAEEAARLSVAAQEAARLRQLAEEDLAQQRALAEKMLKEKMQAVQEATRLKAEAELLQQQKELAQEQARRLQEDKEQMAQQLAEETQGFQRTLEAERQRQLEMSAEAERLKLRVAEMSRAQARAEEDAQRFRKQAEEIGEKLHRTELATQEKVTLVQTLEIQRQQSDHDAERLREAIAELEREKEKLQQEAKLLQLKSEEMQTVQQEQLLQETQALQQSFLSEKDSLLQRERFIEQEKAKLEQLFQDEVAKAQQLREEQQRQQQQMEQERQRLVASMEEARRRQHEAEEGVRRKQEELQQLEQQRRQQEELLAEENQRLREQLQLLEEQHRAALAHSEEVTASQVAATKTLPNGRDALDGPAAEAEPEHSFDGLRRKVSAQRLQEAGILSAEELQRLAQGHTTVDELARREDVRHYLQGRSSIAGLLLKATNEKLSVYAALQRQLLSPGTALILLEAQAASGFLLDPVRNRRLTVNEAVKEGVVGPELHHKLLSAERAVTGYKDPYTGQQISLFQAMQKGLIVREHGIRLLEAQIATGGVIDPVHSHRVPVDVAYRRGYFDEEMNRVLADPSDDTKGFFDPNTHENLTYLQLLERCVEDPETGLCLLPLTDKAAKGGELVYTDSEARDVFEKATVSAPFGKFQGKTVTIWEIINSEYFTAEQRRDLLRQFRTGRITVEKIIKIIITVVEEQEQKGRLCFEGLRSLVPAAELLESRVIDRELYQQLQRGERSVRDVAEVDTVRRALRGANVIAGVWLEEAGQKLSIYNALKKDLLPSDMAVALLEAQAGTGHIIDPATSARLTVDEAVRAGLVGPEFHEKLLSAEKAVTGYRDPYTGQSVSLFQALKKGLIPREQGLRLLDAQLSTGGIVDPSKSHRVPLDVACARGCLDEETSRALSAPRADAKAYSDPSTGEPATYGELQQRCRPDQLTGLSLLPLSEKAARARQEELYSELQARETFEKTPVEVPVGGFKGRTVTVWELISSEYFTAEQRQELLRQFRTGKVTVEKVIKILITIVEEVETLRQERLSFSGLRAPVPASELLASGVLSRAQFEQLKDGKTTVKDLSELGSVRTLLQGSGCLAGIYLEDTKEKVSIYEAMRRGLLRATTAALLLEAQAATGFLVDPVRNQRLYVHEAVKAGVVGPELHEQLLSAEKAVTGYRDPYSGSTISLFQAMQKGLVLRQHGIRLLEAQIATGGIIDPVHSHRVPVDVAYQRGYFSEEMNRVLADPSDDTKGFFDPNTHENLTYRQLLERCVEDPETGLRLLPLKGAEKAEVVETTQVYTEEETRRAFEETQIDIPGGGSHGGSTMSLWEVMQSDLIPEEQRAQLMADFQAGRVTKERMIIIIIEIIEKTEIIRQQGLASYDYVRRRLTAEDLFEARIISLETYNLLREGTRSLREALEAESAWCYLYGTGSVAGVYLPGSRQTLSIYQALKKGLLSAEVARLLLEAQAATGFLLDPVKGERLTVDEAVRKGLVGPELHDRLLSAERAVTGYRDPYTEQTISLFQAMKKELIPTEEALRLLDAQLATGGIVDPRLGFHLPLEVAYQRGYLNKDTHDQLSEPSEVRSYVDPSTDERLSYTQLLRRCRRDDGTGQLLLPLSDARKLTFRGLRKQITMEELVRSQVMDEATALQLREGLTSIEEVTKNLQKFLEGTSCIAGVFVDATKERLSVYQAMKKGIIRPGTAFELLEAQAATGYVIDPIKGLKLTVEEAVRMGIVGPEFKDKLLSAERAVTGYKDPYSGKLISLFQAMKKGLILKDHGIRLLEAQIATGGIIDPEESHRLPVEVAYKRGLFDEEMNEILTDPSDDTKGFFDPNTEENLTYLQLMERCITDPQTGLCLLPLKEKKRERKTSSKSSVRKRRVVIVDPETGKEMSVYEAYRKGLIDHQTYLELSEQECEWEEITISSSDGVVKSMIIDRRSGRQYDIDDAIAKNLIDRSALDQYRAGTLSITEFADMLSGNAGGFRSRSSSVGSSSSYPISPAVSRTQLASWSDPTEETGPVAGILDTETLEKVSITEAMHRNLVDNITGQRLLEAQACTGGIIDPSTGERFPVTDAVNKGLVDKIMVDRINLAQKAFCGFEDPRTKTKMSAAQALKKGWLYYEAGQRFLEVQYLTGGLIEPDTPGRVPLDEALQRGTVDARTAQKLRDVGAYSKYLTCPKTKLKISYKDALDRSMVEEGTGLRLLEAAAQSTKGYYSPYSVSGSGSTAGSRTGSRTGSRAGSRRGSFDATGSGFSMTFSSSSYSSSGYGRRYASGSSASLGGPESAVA
# Chain of UniProt P30533 (P30533 whole entry): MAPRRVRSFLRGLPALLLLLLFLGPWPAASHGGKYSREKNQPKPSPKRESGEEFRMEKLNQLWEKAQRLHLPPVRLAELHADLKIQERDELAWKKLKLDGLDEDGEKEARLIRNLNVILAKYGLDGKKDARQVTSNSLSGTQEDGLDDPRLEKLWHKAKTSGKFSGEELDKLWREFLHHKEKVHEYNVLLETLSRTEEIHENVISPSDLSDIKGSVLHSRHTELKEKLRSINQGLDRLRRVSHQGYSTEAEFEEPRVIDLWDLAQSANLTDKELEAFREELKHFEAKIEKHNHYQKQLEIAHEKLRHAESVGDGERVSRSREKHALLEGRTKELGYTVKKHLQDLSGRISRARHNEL
# Chain of UniProt Q9NP84 (Q9NP84 whole entry): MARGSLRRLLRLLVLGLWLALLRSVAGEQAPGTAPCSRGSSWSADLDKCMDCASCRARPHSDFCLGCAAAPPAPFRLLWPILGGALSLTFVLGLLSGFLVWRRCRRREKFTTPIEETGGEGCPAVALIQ
row,Target,lysine labeling ratio R10:1
1,DSTN (lysine site: K132) (UniProt P60981),1.32 (active)
2,UniProt P60842 (lysine site: K146),3.63
3,TLN1 (lysine site: K138) (UniProt Q9Y490),1.21 (active)
4,ITGA2 (lysine site: K1046) (UniProt P17301),6.48
5,NEGR1 (lysine site: K231) (UniProt Q7Z3B1),0.868 (active)
6,LY6D (lysine site: K46) (UniProt Q14210),1.33 (active)
7,PGRMC1 (lysine site: K102) (UniProt O00264),5.04
8,GOT2 (lysine site: K73) (UniProt P00505),3.72
9,MYH9 (lysine site: K1492) (UniProt P35579),2.92
10,UniProt P62829 (lysine site: K74),3.78
11,ITGAV (lysine site: K446) (UniProt P06756),2.59
12,CANX (lysine site: K118) (UniProt P27824),2.15
13,UniProt P62913 (lysine site: K52),2.77
14,UniProt Q9NP84 (lysine site: K48),4.2
15,HNRNPL (lysine site: K493) (UniProt P14866),1.94 (active)
16,UniProt Q99623 (lysine site: K216),2.79
17,UniProt Q4KMG0 (lysine site: K149),1.47 (active)
18,SUB1 (lysine site: K53) (UniProt P53999),9.37
19,UniProt Q15303 (lysine site: K109),1.9 (active)
20,UniProt P62333 (lysine site: K298),1.53 (active)

row,Target,lysine labeling ratio R10:1
1,UniProt Q86V81 (lysine site: K235),2.42
2,CACNA2D1 (lysine site: K690) (UniProt P54289),3.51
3,EEF2 (lysine site: K572) (UniProt P13639),2.79
4,UniProt Q15149 (lysine site: K2452),3.75
5,SPTBN1 (lysine site: K832) (UniProt Q01082),2.42
6,DSG2 (lysine site: K406) (UniProt Q14126),3.75
7,AK2 (lysine site: K147) (UniProt P54819),6.91
8,HSPA9 (lysine site: K394) (UniProt P38646),3.32
9,DDR1 (lysine site: K112) (UniProt Q08345),2.03
10,LMO7 (lysine site: K1456) (UniProt Q8WWI1),1.37 (active)
11,UniProt Q15149 (lysine site: K3476),1.8 (active)
12,CD63 (lysine site: K110) (UniProt P08962),5.07
13,FADS2 (lysine site: K108) (UniProt O95864),1.75 (active)
14,UniProt Q15149 (lysine site: K2025),4.19
15,LRPAP1 (lysine site: K323) (UniProt P30533),2.24
16,UniProt P02533 (lysine site: K293),2.74
17,EDIL3 (lysine site: K444) (UniProt O43854),3.53
18,CLU (lysine site: K222) (UniProt P10909),0.58 (active)
19,DSG2 (lysine site: K141) (UniProt Q14126),4.68
20,AGRN (lysine site: K1198) (UniProt O00468),3.68
